Bioassay records as filed in PubChem.
FMDV antiviral: antivirals against foot and mouth disease virus | FMDV antiviral cell-based qHTS | Potency, µM (top dose mostly 57.9 µM), for the others: at the top dose activity change, negative = inhibition, usual class: inhibitors | hit rate 1.2% among 410,000 | AID 1159524; calls by dose curve; tested in HEK293T cells; note: read-out not given here; % is set by controls: 0 for no effect and ±100 for the full control effect; nearly all actives have a fitted effect of over 45% in size
MARV entry inh: Marburg virus entry inhibition; Marburg virus pseudotyped entry inhibition, cell reporter; Potency, µM (highest dose often 37.8 µM), inactives show top-dose activity change, negative = inhibition, hits mostly inhibitors; hit rate 1.8% among 300,000; calls by dose curve; tested in HEK293 cells; note: % is set by controls: 0 for no effect and ±100 for the full control effect
VACV mCherry inh: vaccinia inhibition (mCherry reporter); hit rate 0.63% among 310,000; Potency, µM (titrated, usually from 36.5 µM), for inactives: top-dose activity change, negative = inhibition, hits mostly inhibitors; AID 720579; Vaccinia virus mCherry reporter infection, fluorescence; calls by dose curve; tested in A549 cells; note: % is set by controls: 0 for no effect and ±100 for the full control effect; nearly all actives have a fitted effect of over 35% in size
HCV inhibitor: inhibitors of hepatitis C virus infection; hit rate 3.4% among 340,000; Potency, µM (highest dose often 41.8 µM), without a hit: at the top dose activity change, negative = inhibition, usual class: inhibitors; AID 651820; Huh7.5.1 HCVcc-Cre infection, luciferase reporter, 44 h; note: % is set by controls: 0 for no effect and ±100 for the full control effect
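Antiviral activity was scored by luciferase reporter output from cells infected with HCVcc-Cre (~0.5 moi) in presence of compound, 44 h infection period, cells seeded 1,000/well 4 h prior.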
LASV entry inh: inhibitors of Lassa virus binding or cell entry. Lassa virus pseudotype entry inhibition, cell reporter. Potency, µM (top dose mostly 37.9 µM), without a hit: at the top dose activity change, negative = inhibition, most hits filed as inhibitors. hit rate 1.2% among 300,000. AID 540256; calls by dose curve; tested in HEK293 cells; note: % is set by controls: 0 for no effect and ±100 for the full control effect; nearly all actives have a fitted effect of over 50% in size
VACV Venus inh: vaccinia inhibition (Venus reporter). Vaccinia virus Venus reporter expression, fluorescence. Potency, µM (top dose mostly 36.5 µM), without a hit: at the top dose activity change, negative = inhibition, actives largely listed as inhibitors. hit rate 0.46% among 330,000. AID 720580; calls by dose curve; tested in A549 cells; note: % is set by controls: 0 for no effect and ±100 for the full control effect; nearly all actives have a fitted effect of over 30% in size
HCV inh confirm: HCV inhibition, cherry-pick confirmation; Potency, µM (highest dose often 41.8 µM), for the others: at the top dose activity, negative = inhibition, actives largely listed as inhibitors; hit rate 78% among 640; HCVcc-Cre infectious virus cell assay, luciferase, inhibition; shares compounds with HCV inhibitor; AID 720575; note: nearly all actives have a fitted effect of over 80% in size
HCV cytotox: counter-screen for HCV inhibitors: host cell cytotoxicity; shares compounds with HCV inhibitor; HCV host cell line cytotoxicity counterscreen; Potency, µM (titrated, usually from 41.8 µM), without a hit: at the highest dose activity change, negative = cytotoxicity, actives largely listed as inhibitors; hit rate 22% among 640; AID 720576;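 note: 44 h compound exposure; % is set by controls: 0 for no effect and ±100 for the full control effect; nearly all actives have a fitted effect of over 55% in size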
* marks the source's active call; other numbers are inactive results; i = inactive; u = inconclusive; x = no result given; ! = repeats disagree; [ ] = remark or other dose. This is a sample that favours compounds with a hit; in the whole collection about 5.3% have one here. Unless noted, calls come from the whole dose curve; as a rule, active = well fitted curve in the direction sought with a large enough effect; inconclusive = small, poorly fitted or top-dose-only effect, or another doubt; inactive = no such curve, though single readings can be large; an effect the other way counts as inactive or inconclusive. Potency is the fitted concentration of half-maximal effect.

SMILES | FMDV antiviral | MARV entry inh | VACV mCherry inh | HCV inhibitor | LASV entry inh | VACV Venus inh | HCV inh confirm | HCV cytotox
COc1cccc(/C=C/c2nc3ccccc3nc2/C=C/c2cccc(OC)c2OC)c1OC | x | x | -14% | x | x | -6% | x | x
COc1ccc(Nc2nc(N)nc(CCl)n2)cc1 | 45% | x | x | 4µM* | x | x | 6.3µM* | 2.5µM*
Cc1cccc(NS(=O)(=O)c2ccc3[nH]c(=O)ccc3c2)c1C | u | x | -14% | x | 1%[46.1 µM] | -4% | x | x
Cc1nn(CCCC(=O)NCCc2ccc(Cl)cc2)c(=O)c2c1sc1ccccc12 | -15% | u | -8% | x | u | -7% | x | x
CCOCCCn1c(=N)c(C(N)=S)cc2c(=O)n3cccc(C)c3nc21 | -24% | -12% | x | u | -25% | x | 20µM* | -98%
CC(C)=CCc1c(-c2ccc(O)cc2O)oc2c3c(cc(O)c2c1=O)OC(C)(C)C=C3 | u | x | 1% | u | x | -12% | x | x
COc1ccc(S(=O)(=O)n2ccc(-c3ccc(OCCN(C)c4ccccn4)cc3)n2)cc1 | -25% | -4% | x | 6.3µM* | u | x | 7µM* | u
CC(Nc1cc(N2CCNCC2)ccc1[N+](=O)[O-])c1ccccc1 (centres undefined) | -3% | u | 14µM* | 3.5µM* | -4% | u | u | 55%
CSC1=C(C#N)[C@H](C)CC(=O)N1 | x | -17% | x | x | x | x | x | x
COc1cc2c(cc1NC(=O)COC(=O)[C@@H](NS(=O)(=O)c1cccc(Cl)c1)C(C)C)oc1ccccc12 | 31% | u | -19% | u | -21% | u | 13µM* | 31%
CC1CN(c2ccc(Cl)cc2)c2nc3c(c(=O)n(CC(=O)O)c(=O)n3C)n2C1 (centres undefined) | -16% | -30%[46.1 µM] | -7% | x | -1%[46.1 µM] | -8% | x | x
COc1cccc(N(C(=O)CCl)C(C(=O)NCCc2ccccc2)c2cccs2)c1 (centres undefined) | 16µM* | u | u | 0.71µM* | u | u | 0.89µM* | 0.5µM*
O=S(=O)(/C(=C\c1ccc(C(F)(F)F)cc1)c1nc2ccccc2[nH]1)c1ccccc1 | 11µM* | 4µM* | u | 1.4µM* | 3.5µM* | u | 7.9µM* | -97%
Cc1ccc(/C=N/Nc2nc(N3CCCCC3)nc(N3CCCCC3)n2)o1 | -18% | 1%[46.1 µM] | -3% | u | u | -7% | x | x
COc1cccc(C(=O)Oc2c(CN3CCOCC3)cc(Cl)c3cccnc23)c1 | u | 8.2µM* | x | 4.5µM* | u | x | u | u
Cc1cc(C)c(C(=O)OCCNC(=O)c2cccnc2)cc1C | -18% | -23% | x | 8.9µM* | -7% | x | u | -24%
CCn1c(SC)nnc1-c1sc2cc(Cl)ccc2c1Cl | -17% | -23% | x | 5.6µM* | 20% | -28% | -32% | -15%
CCCCn1c(SCc2nc3ccccc3s2)nc2cc(S(N)(=O)=O)ccc21 | -22% | 1.8µM* | -23% | u | u | u | 18µM* | -38%
c1ccc(Nc2nc(NCc3ccco3)c3ccccc3n2)cc1 | 14µM* | u | i | 4µM* | 13µM* | u | 14µM* | 25µM*
COc1cc(-c2cc(C)c3cccc(OC)c3n2)cc2c1OCCN(C(=O)Cn1nc(C)cc1C)C2 | 15% | x | -7% | x | x | -1% | x | x
COc1ccc2ccc3ccc(OC)c(OC(C)=O)c3c2c1 | -8% | 14% | u | u | 5%[46.1 µM] | -19% | 25µM* | -13%
Cn1c(-c2ccsc2)c(-c2cccs2)c2cc(-c3ccc4cc[nH]c4c3)ccc21 | -9% | x | u | 1.1µM* | x | -23% | 11µM* | -35%
CC1Cc2ccccc2N1C(=O)CSc1nnc(-c2cccc(Cl)c2)o1 (centres undefined) | -10% | 1%[46.1 µM] | -18% | x | 14%[46.1 µM] | -17% | x | x
CC(=O)OC[C@H]1O[C@@H](ON=C[C@@H](C)[C@H](OCc2ccccc2)C(C)C)[C@@H](OC(C)=O)[C@@H](OC(C)=O)[C@@H]1OC(C)=O | x | u | x | x | 23%[14.3 µM] | x | x | x
C=C(c1ccc(O)cc1)c1ccc(O)cc1 | u | 6% | x | 8.9µM* | 1µM* | -29% | 14µM* | 42%
SMILES | FMDV antiviral | MARV entry inh | VACV mCherry inh | HCV inhibitor | LASV entry inh | VACV Venus inh | HCV inh confirm | HCV cytotox
O=C(Nc1ccc(OC(F)(F)F)cc1)c1nc2ccccc2nc1N1CCCCC1 | -23% | x | -1% | x | 15%[46.1 µM] | -3% | x | x
Cc1cccc(Nc2nc3ccccc3n3c(N)nnc23)c1 | 2% | -24%[46.1 µM] | -23% | x | -20%[46.1 µM] | -19% | x | x
COc1cc2c(cc1NC(=O)COC(=O)CNS(=O)(=O)c1ccc(C)cc1)oc1ccccc12 | 53% | 14% | -29% | u | 15% | -11% | 7.9µM* | -11%
CCOc1ccc(S(=O)(=O)N(C)c2ccc(OCC(=O)Nc3ccc4[nH]c(=O)[nH]c4c3)cc2)cc1 | -24% | 10% | x | 0% | -15% | 0% | x | x
Nc1nn2cc(-c3ccc(Br)cc3)nc2c2ccccc12 | 31% | x | x | u | x | x | x | x
CCOc1ccc(S(=O)(=O)NCc2ccncc2)cc1 | -14% | u | x | u | u | x | 0.28µM* | 0.25µM*
Cc1cccc(C(=O)N=c2c(C#N)cc3c(=O)n4cccc(C)c4nc3n2Cc2ccco2)c1 | 6% | 14µM*! | -11% | 5.6µM* | 3% | -12% | 4µM* | 0%
CCN(C[C@H]1N[C@@](Cc2ccccc2)(C(=O)OC)[C@H]2C(=O)N(Cc3ccccc3)C(=O)[C@@H]12)S(=O)(=O)c1ccc(C(F)(F)F)cc1 | 0% | x | -12% | 7.1µM* | x | -8% | u | 51%
CNC(=O)c1ccc2nc(-c3ccco3)c(-c3ccco3)nc2c1 | x | x | -10% | x | x | 12% | x | x
COc1ccc(C)cc1NS(=O)(=O)c1ccc2c3c(cccc13)C(=O)N2 | u | x | -28% | x | u | -21% | x | x
Cc1ccc2c(c1)-c1cc(C)ccc1C2=O | 5% | 3%[46.1 µM] | -2% | u | -2%[46.1 µM] | -4% | 22µM* | 10%
C#CCN(C)Cc1ccccc1 | -29% | u | i | -9%[8.37 µM] | 11% | -10% | x | x
CC1Cn2cc(C(=O)Nc3cccc(C(F)(F)F)c3)c(=O)c3c(Cl)ccc(c32)O1 (centres undefined) | -13% | x | -5% | x | 10%[46.1 µM] | 9% | x | x
O=C(CSc1nnc(COc2ccccc2Cl)o1)Nc1ccccc1 | -2% | x | x | 2% | x | x | x | x
Cc1ccccc1S(=O)(=O)Cc1ccc(C(=O)N2CCN(c3cccc(Cl)c3)CC2)o1 | -9% | u | -19% | x | u | -10% | x | x
Cc1ccc(S(=O)(=O)NCc2ccncc2)cc1 | 2% | u | -24% | 2.8µM* | 10% | u | 2.2µM* | 8.9µM*
O=C(/C=C\c1ccc2c(c1)OCO2)Nc1c2c(nn1-c1ccc(Cl)cc1)CSC2 | -26% | -19% | i | u | -10% | -17% | 13µM* | 13%
